From PubChem BioAssay (NCI)
Compounds without any hit were thinned out: in the full panel of roughly 83,000, 20% have a hit.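 Each cell line was grown in a 96-well plate and treated with one concentration of compound for 48 hours. Values below 10 were considered active.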 Active and inactive are the calls of the source.

Each molecule was assayed on HL-60(TB) leukemia (assay: NCI-60 one-dose screen, 48 h (100 = growth as untreated, 0 = no growth, -100 = all killed)). Details: 10 µM unless noted.

SMILES | growth
CCOC(=O)NC(C)C | 68% (inactive)
COc1ccccc1NC(=O)Nc1ccc(-c2nc3ccccc3o2)cc1 | 88.5% (inactive)
Cc1oc2c(Cc3ccc(NC(=O)c4ccc(Cl)cc4)cc3)ncnc2c1C(=O)NO | 87.9% (inactive)
COc1ccc(/C=C/c2c(C(=O)/C=C/c3ccc(Cl)cc3)c(C)nc3ccccc23)cc1 | 10% (inactive)
O=C1CCC(N2C(=O)c3cccc(NCCCC4CCN(CCNC(=O)c5cc6c(o5)C(=O)c5ccccc5C6=O)CC4)c3C2=O)C(=O)N1 (stereo not given) | 6.69% (active)
COc1cc2oc(-c3cccc(NC(=O)c4ccc5c(c4)OCO5)c3)cc(=O)c2c(OC)c1OC | 34.6% (inactive)
CCCn1cc(/C=N\N=C2\C(=O)Nc3ccc(C)cc32)c2ccccc21 | -22.6% (active)
COc1ccc(NC(=O)c2ccc(C(F)(F)F)nc2Nc2ccc(Cl)cc2C)cc1Cl | 4.78% (active)
O=C(Nc1cc(Cl)ccc1O)c1ccccc1Nc1ccnc(C(F)(F)F)c1 | -38.1% (active)
Cn1c(NCCc2ccc(O)c(O)c2)nc2c1c(=O)n(Cc1ccc(Br)cc1)c(=O)n2C | 2.61% (active)
COC(=O)c1cccnc1 | 102% (inactive)
CCCCCCCCCCCCC[C@H](O)C[C@H](O)[C@H](C)N | 54.8% [1.25 µM] (inactive)
O=C(N=c1oc2ccccc2cc1-c1cc2ccccc2[nH]1)Nc1ccc(Cl)cc1 | 78.6% (inactive)
COc1ccc(/C=C/C(=O)CCC(=O)O)cc1OC | 96.7% (inactive)
CC(=O)O[C@H]1C(=O)[C@@]2(C)[C@H]([C@H](OC(=O)c3ccccc3)[C@]3(O)C[C@H](OC(=O)[C@H](OC(=O)CCC(=O)OC4CCC(S/N=C(N)/N=C(\N)N(C)C)CC4)[C@@H](NC(=O)c4ccccc4)c4ccccc4)C(C)=C1C3(C)C)[C@]1(OC(C)=O)CO[C@@H]1C[C@@H]2O (stereo not given in full) | 7.49% (active)
